Screening results from PubChem BioAssay.
IDE exosite inh: exo-site inhibitors of human IDE, primary screen, biochemical, fluorescence anisotropy, probe displacement; Insulin-degrading enzyme (Homo sapiens), P14735; purified IDE, FL-6b probe fluorescence polarization; stronger effect = lower value; z-score at 20 µM; hit rate 6.3% among 17,000;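 active = z-score of -3 or lower, meaning strong loss of probe binding signal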;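 note: His-tagged human IDE residues 42-1019 made in E. coli with 30 nM FL-6b probe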
An asterisk follows results filed as active; ! = not confirmed by another sample. The full list was thinned out, with hits kept by preference.

SMILES | IDE exosite inh
COc1ccc(S(=O)(=O)N2[C@@H]3CNC[C@H]2C3c2ccc(-c3ccncc3)cc2)cc1 (stereo not given in full) | 3.1
CN1C(=O)c2cc(NS(=O)(=O)c3cccc(F)c3)ccc2OC[C@H]2O[C@H](CC(=O)NCCN3CCCCC3)CC[C@H]21 | -0.83
CCS(=O)(=O)N1CCCCN2[C@@H](CO)[C@@H](c3ccc(C4=CCCC4)cc3)[C@@H]2C1 | -0.6
COc1ccccc1NC(=O)N1CC(=O)N2[C@H](C1)[C@H](c1ccc(C#CCC(C)C)cc1)[C@@H]2CO | 1.8
COc1cccc(C#Cc2ccc([C@H]3[C@H](CO)N4C(=O)CN(C(=O)c5ccncc5)C[C@@H]34)cc2)c1 | -8.4*
C/C=C/c1ccc([C@H]2[C@@H](CO)N(C(=O)C3CCC3)[C@@H]2CNC(=O)NC(C)C)cc1 | 3.6
CCCNC(=O)N1[C@H](CO)[C@H](c2ccc(C#Cc3cccc(F)c3)cc2)[C@@H]1C#N | -0.75
CCCC(=O)Nc1ccc2c(c1)C(=O)N(C)C[C@@H](OC)[C@@H](C)CN(C(=O)c1ccccn1)[C@@H](C)CO2 | 0.84
Cn1cnc(S(=O)(=O)N2CCCCN3[C@H](C2)[C@@H](c2ccc(-c4ccccc4)cc2)[C@@H]3CO)c1 | -1.5
N#C[C@H]1[C@@H](c2ccc(/C=C/c3ccccc3)cc2)[C@@H](CO)N1C(=O)C1CC1 | -0.15
Cc1ccccc1-c1ccc([C@@H]2[C@H](CO)N3CCCCN(S(=O)(=O)c4cn(C)cn4)C[C@@H]23)cc1 | -16*
CCCC#Cc1ccc([C@H]2[C@H]3CN(S(C)(=O)=O)CCCCN3[C@H]2CO)cc1 | 2.7
CC(C)C#Cc1ccc([C@@H]2[C@@H](CO)N3C(=O)CN(C(=O)NC4CCCC4)C[C@H]23)cc1 | -1
O=C(C[C@H]1C[C@H]2c3cc(NC(=O)C4CCOCC4)ccc3O[C@H]2[C@@H](CO)O1)NCc1cccnc1 | -0.87
O=C(NC1CCCCC1)N1[C@@H]2CNC[C@H]1C2c1ccc(-c2ccccc2F)cc1 (stereo not given in full) | -0.085
O=C(c1ccc2c(c1)OCO2)N1C[C@@H]2N[C@H](C1)C2c1ccc(/C=C/c2ccccc2)cc1 (stereo not given in full) | -0.41
OC[C@@H]1[C@@H](c2ccc(C#Cc3cccnc3)cc2)[C@@H]2CN(Cc3ccccc3F)CCCCN12 | -0.035
C/C=C/c1ccc(C2[C@H]3CNC[C@@H]2N3C(=O)Nc2ccccc2Cl)cc1 (stereo not given in full) | 0.32
COc1cc(CN2CC3(CCN(C(=O)Nc4c(C)noc4C)CC3)c3c(n(C)c4cc(OC)ccc34)[C@H]2CO)cc(OC)c1 | -3.4*
COCC(=O)N1CCCCN2[C@@H](CO)[C@H](c3ccc(-c4cccc(C)c4)cc3)[C@@H]2C1 | -3.1*
COc1cc(CN2CC3(CN(C(=O)Nc4c(C)noc4C)C3)c3c([nH]c4cc(OC)ccc34)[C@H]2CO)cc(OC)c1 | 0.21
Cc1cccc(-c2ccc([C@@H]3[C@@H](CO)N4C(=O)CN(C(=O)c5cnccn5)C[C@H]34)cc2)c1 | -7.1*
O=C(NC1CCCCC1)N1CC(=O)N2[C@H](C1)[C@H](c1ccc(-c3ccncc3)cc1)[C@@H]2CO | -0.15
Cc1ccccc1-c1ccc([C@H]2[C@H](CO)N3CCCCN(S(C)(=O)=O)C[C@@H]23)cc1 | -4.6*
Cc1cccc(-c2ccc([C@H]3[C@H](CO)N4CCCCN(S(=O)(=O)c5cccs5)C[C@@H]34)cc2)c1 | 3.2
SMILES | IDE exosite inh
N#C[C@H]1N[C@H](CO)[C@H]1c1ccccc1 | 3.8
COCC(=O)N1CCCCN2[C@H](CO)[C@@H](c3ccc(C#Cc4ccc(OC)cc4)cc3)[C@H]2C1 | 1.7
O=S(=O)(c1ccccc1)N1CCCCN2[C@H](CO)[C@H](c3ccc(C#Cc4ccccc4)cc3)[C@H]2C1 | 1.9
CCS(=O)(=O)N1CCCCN2[C@H](CO)[C@@H](c3ccc(C#CC(C)(C)O)cc3)[C@@H]2C1 | -0.47
CCC(=O)N1[C@H](CO)[C@H](c2ccc(C3=CCCCC3)cc2)[C@H]1CNCC1CCC1 | 2
COc1ccc(C[C@@H]2CCn3nncc3COCCCNC2=O)cc1 | -0.48
COc1cccc(CNC(=O)C[C@H]2CC[C@H]3[C@H](COc4ccc(NC(=O)c5cccs5)cc4C(=O)N3C)O2)c1 | -0.3
CC(C)CN(C[C@@H]1[C@@H](c2ccccc2)[C@H](CO)N1C(=O)C1CCC1)C(=O)C1CC1 | 5
CCCC(=O)N1CC2(C1)CN(Cc1ccccc1F)[C@@H](CO)c1c2c2ccc(OC)cc2n1C | -0.33
OC[C@@H]1[C@@H](c2ccc(C#CC3(O)CCCC3)cc2)[C@@H]2CN(Cc3ccncc3)CCCCN12 | 2.2
N#C[C@H]1[C@H](c2ccc(-c3ccccc3F)cc2)[C@H](CO)N1C(=O)c1ccccn1 | -3.1*
COc1ccccc1NC(=O)N1CC(=O)N2[C@H](CO)[C@H](c3ccc(C#CCC(C)C)cc3)[C@@H]2C1 | 0.82
CCS(=O)(=O)N1CCCCN2[C@H](CO)[C@H](c3ccc(C#Cc4ccccn4)cc3)[C@@H]2C1 | -0.051
COc1ccccc1-c1ccc([C@@H]2[C@H]3CN(C(=O)NC4CCCC4)CCCCN3[C@H]2CO)cc1 | -12*
COc1ccc(C#Cc2ccc([C@@H]3[C@@H](CO)N4C(=O)CN(C(=O)c5ccccc5)C[C@@H]34)cc2)cc1 | 3.1
O=S(=O)(c1ccc(F)cc1)N1CCCCN2[C@H](CO)[C@@H](c3ccc(-c4ccccc4)cc3)[C@H]2C1 | 3.5
COc1ccc(C#Cc2ccc([C@H]3[C@H]4CN(C(=O)C5CCOCC5)CC(=O)N4[C@H]3CO)cc2)cc1 | -0.065
COc1ccc(C[C@@H]2CCn3cc(nn3)COC[C@@H](C)NC2=O)cc1 | 1.4
O=C(c1cccc(F)c1)N1CC2(C1)[C@@H](c1ccccc1)[C@@H](CO)N2C(=O)C1CCCCC1 | -2.8
CO[C@H](CN(C)S(=O)(=O)c1ccc(C)cc1)[C@@H](C)CN([C@H](C)CO)S(=O)(=O)c1cccc(Cl)c1 | 1.8
COc1ccccc1-c1ccc([C@H]2[C@@H](C#N)N[C@@H]2CO)cc1 | -0.79
O=C(CN1CCOCC1)N1C[C@@H]2N[C@H](C1)C2c1ccc(/C=C/c2ccccc2)cc1 (stereo not given in full) | -0.79
CC(C)NC(=O)N1CC2(C1)[C@H](c1ccccc1)[C@@H](CO)N2C(=O)C1CCOCC1 | -0.18
OC[C@@H]1[C@H](c2ccc(/C=C/c3ccccc3)cc2)[C@@H]2CN(Cc3cccnc3)CCCCN12 | -5.2*
COCC#Cc1ccc([C@H]2[C@@H](CO)N3CCCCN(S(=O)(=O)c4ccccc4F)C[C@H]23)cc1 | 0.25
COc1ccccc1-c1ccccc1[C@H]1[C@@H](C#N)N(C(=O)C2CC2)[C@@H]1CO | 2.2
O=S(=O)(c1ccccc1F)N1CCCCN2[C@H](C1)[C@H](c1ccc(-c3ccccc3)cc1)[C@@H]2CO | 0.64
C/C=C/c1ccc([C@H]2[C@@H](CO)N3C(=O)CN(S(=O)(=O)c4cccc(F)c4)C[C@@H]23)cc1 | 0.16
CC=Cc1ccc2n(c1=O)C[C@@H]1[C@@H](CO)[C@H](C(=O)N[C@@H](C)c3ccccc3)[C@H]2N1Cc1cncnc1 (mixture of isomers) | 0.11
CCC(=O)N1CC(=O)N2[C@H](CO)[C@@H](c3ccc(C#Cc4cccc(OC)c4)cc3)[C@@H]2C1 | -5.2*
